# Experimental data: PubChem BioAssay AID624310 (Broad Institute, 2012)
# Activity calls are given as the source filed them.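 Rule for the calls: active = compound lowering absorbance whose fitted half-maximal concentration is at most twice its top valid dose; inconclusive = flat fit with 30 to 70% inhibition, or poor fit; inactive = the rest, including wrong-direction or flat responses.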
# Biological target: Protein disulfide-isomerase (Homo sapiens) (UniProt P07237)
# Assay: inhibition of PDI-catalysed insulin clumping – biochemical, turbidity, absorbance, dry powder samples, confirmation (AID 624310)
# Conditions: recombinant PDI insulin aggregation, absorbance 650 nm; series mostly up to 18 µM
# Chain of Protein disulfide-isomerase (Homo sapiens) (P07237 whole entry, looked up): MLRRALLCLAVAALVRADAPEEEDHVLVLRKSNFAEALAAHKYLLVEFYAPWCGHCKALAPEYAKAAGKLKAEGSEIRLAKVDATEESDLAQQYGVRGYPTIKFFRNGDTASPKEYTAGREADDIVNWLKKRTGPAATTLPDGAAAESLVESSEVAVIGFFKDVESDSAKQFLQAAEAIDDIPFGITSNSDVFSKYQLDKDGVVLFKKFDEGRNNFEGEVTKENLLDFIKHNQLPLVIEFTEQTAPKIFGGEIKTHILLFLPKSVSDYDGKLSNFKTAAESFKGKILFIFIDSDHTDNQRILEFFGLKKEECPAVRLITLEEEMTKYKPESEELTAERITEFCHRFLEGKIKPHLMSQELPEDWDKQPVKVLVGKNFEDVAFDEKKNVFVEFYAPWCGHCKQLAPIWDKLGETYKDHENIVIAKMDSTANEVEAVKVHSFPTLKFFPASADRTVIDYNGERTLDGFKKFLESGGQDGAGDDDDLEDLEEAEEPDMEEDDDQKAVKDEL
compound,measurement,value
C[C@H]1CN([C@@H](C)CO)C(=O)c2cccc(NS(C)(=O)=O)c2O[C@H]1CN(C)Cc1ccc(Oc2ccccc2)cc1,outcome,inactive
